Pf apPOL block: Pf-apPOL DNA polymerase inhibition. inhibition, % at 10 µM. Recombinant Pf-apPOL, molecular beacon fluorescence, 1.5 h. 0.25% of 210,000 active
mHTT-CaM PPI inh: disrupts binding of mutant huntingtin to calmodulin. AlphaScreen His-mHTT/GST-CaM binding, luminescence. inhibition, % at 15 µM. 3.6% of 190,000 active
Numbers stand for hits; . = inactive; / = not tested or not shown; ! = not confirmed by another sample. In the library only some 3.6% were active in any assay of this set; here they are far more common. Rule as the data show it: active = inhibition above about 50%; inactive = the rest.

SMILES | Pf apPOL block | mHTT-CaM PPI inh
O=C(CSc1ccccc1)Nc1nnc(-c2cc(Cl)sc2Cl)o1 | . | .
Cc1cc(C)c(S(=O)(=O)Nc2ncccc2C)c(C)c1 | 100 | .
CCOc1cc(/C=C2\C(=O)ON=C2C)cc(Br)c1O | . | .
Cc1ccc(NS(=O)(=O)c2ccccc2[N+](=O)[O-])cc1C | 51 | .
Oc1ccccc1N=Cc1cc(Br)cc(Br)c1O | . | 55
COc1ccc(CN([C@H](C)CO)S(=O)(=O)N(Cc2ccccc2)[C@H](CO)C(C)C)cc1 | . | .
O=C1NCCCn2cc(S(=O)(=O)Nc3ccc(F)cc3Cl)cc21 | . | .
CN(C)CCNC(=O)c1scc2c1CCCC2 | / | .
CCN1CCN(c2ncc3c(n2)CCN(Cc2cc(Br)cs2)C3)CC1 | . | .
CCNc1cc(N2CCCC(CCC(=O)Nc3ccc4c(c3)OCCO4)C2)ncn1 (configuration not stated) | . | .
Cc1c(C(=O)NC2CCCC(C)C2C)oc2ccc(S(=O)(=O)N3CCCC3)cc12 (configuration not stated) | . | .
Cc1ccc(CNC(=O)c2cc3c(s2)CCN(C(=O)c2ccccc2)C3)cc1 | . | .
O=[N+]([O-])c1cccc(Cl)c1N1CCN(c2ccc([N+](=O)[O-])c3cccnc23)CC1 | . | .
O=C(Cc1nc(-c2ccccn2)n[nH]1)Nc1ccc(F)c(F)c1 | . | 86
O=C(Nc1ccccc1[N+](=O)[O-])c1ccc(Cl)c(S(=O)(=O)NCc2ccco2)c1 | 54 | .
Cc1csc(NC(=O)c2sc3nc(-c4cccc([N+](=O)[O-])c4)cn3c2C)n1 | . | .
Cc1ccc(C(=O)N2CCc3c(c(-c4nc(-c5cccc(F)c5)no4)nn3C)C2)cc1C | . | .
Cc1ccc(OS(=O)(=O)c2cc(C(F)(F)F)cc(C(F)(F)F)c2)c([N+](=O)[O-])n1 | . | /
Cc1cccc(CNC(=O)c2nn(C)c3c2CN(C(=O)CSc2ccccc2)CC3)c1 | . | 66
COc1ccc(C2=NN(C(=O)CN3CCOCC3)C(c3ccc(C)cc3C)C2)cc1 (configuration not stated) | . | .
COCCNc1nc(SCC(=O)Nc2cc(C)[nH]n2)nc2ccccc12 | . | .
O=C(NCCOc1ccc(F)cc1)c1cc(C2CC2)on1 | . | .
COc1cccc(C2CC(c3cc(C)ccc3C)=NN2C(=O)CN2CCCCC2)c1 (configuration not stated) | . | 67
CCc1ccccc1NS(=O)(=O)c1cc(Cl)ccc1OC | . | .
CC1(C)CC(=O)C2=C(C1)N(c1ccc(F)cc1)C(N)=C(C#N)C2c1cc(Br)cs1 (configuration not stated) | . | 81
SMILES | Pf apPOL block | mHTT-CaM PPI inh
Cc1ccc(N2C(=O)SC(Nc3cccc(C)c3)C2=O)cc1 (configuration not stated) | . | .
CCCN1CCN(c2ncc3c(n2)CCN(Cc2ccc(N(C)C)cc2)C3)CC1 | . | 53
Cc1ccc(-c2csc(Nc3ccccn3)n2)cc1C | . | .
O=C(NCCCN1CCCC1)c1ccc(N2CCNC(c3ccccc3)C2)nc1 (configuration not stated) | . | 56
CC(=O)N(C1=C(N2CCCCC2)C(=O)c2ccccc2C1=O)c1cccc(F)c1 | . | .
Cc1ccc(-c2cc(O)cc3sc(=O)oc23)cc1Cl | . | 53
CCCC1CCC(C2=N/C(=C\c3ccccc3OC)C(=O)O2)CC1 (configuration not stated) | . | .
COc1c(-c2cc(C(F)(F)C(F)F)[nH]n2)c(O)c(OC)c2occc12 | . | .
C=C1CCN([C@@H](CC(C)C)C(=O)NCc2ccc(Cl)c(Cl)c2)S(=O)(=O)c2ccccc21 | . | 99.0
Cc1cc(C2CCCN2C(=O)Cn2nc(C(F)(F)F)c3c2CCCC3)no1 (configuration not stated) | . | .
CC1=NN(c2ccccc2)C(=O)/C1=C/c1ccc[nH]1 | . | 81
COc1ccc(Cl)cc1NC(=O)N1CCc2c(nc[nH]c2=O)C1 | . | .
CCOc1ccc(C(=O)N2CCC3(CC2)NC(=O)c2cc(C)ccc2N3CC)cc1 | . | .
CCOCCCN1COc2ccc3c(c2C1)OC(=Cc1ccc(OC)cc1)C3=O | . | .
COc1cccc(CN2CCCC2c2c(C)noc2C)c1OC (configuration not stated) | . | .
N#CC1=C(N)OC2=C(CCCC2)C1c1ccc(F)cc1 (configuration not stated) | . | .
CCn1c(/C=C/c2cccnc2)nc2ccccc2c1=O | . | 100
Cc1ccccc1-n1nc2c(c1NC(=O)CSCc1ccccc1)CSC2 | . | 80.9
COc1ccc(NC(c2cccnc2)c2ccc3cccnc3c2O)cc1 (configuration not stated) | . | 99
Cc1noc(-c2nonc2N)n1 | / | .
Cc1cccc(C(=O)Nc2c3c(nn2C(C)(C)C)CS(=O)(=O)C3)c1 | . | .
O=C(Cc1cn(Cc2ccccc2)c2ccccc12)NCc1cccs1 | . | .
CC1N=C(SCC(=O)c2ccc(F)cc2)N2C(C)N=C(SCC(=O)c3ccc(F)cc3)N12 (configuration not stated) | . | /
N=C1NC(=O)/C(=C/c2cc(Br)cc(Cl)c2O)S1 | . | .
Cn1cc2c3c(cccc31)CN(C(=O)C1CCCCC1)CC2 | . | 62
SMILES | Pf apPOL block | mHTT-CaM PPI inh
COc1ccccc1NC(=O)c1ccccc1NC(=O)c1ccc(C)cc1 | . | .
COc1ccc(Cl)cc1NC(=O)CSc1nc(=O)n(CCCO)c2c1CCCC2 | . | 57
Cc1nnc2c(NC(=O)COc3ccc(F)cc3)cccn12 | . | .
Cc1ccc(CNS(=O)(=O)c2ccc3[nH]c4c(c3c2)CCCCC4)cc1 | . | .
Nc1ccc(Nc2ccccc2)c(Cl)c1 | . | .
CC(C)OC(=O)c1cc2cc(Br)ccc2oc1=O | . | .
COc1ccc(Cl)cc1NC(=O)CSc1nc(=O)n2cccc(C)c2n1 | . | .
CC(C)(Oc1ccc(Cl)cc1)C(=O)N1CCN(C(=O)c2ccco2)CC1 | . | .
Cc1ccc(C)c(NC(=O)CN2CCc3ccccc3C2C(=O)N2CCC(C)CC2)c1 (configuration not stated) | . | .
CCOC(=O)C(NC(=O)N1CCc2cn(C)c3cccc(c23)C1)C(C)C (configuration not stated) | . | .
Oc1nc(Nc2ccccc2)sc1C=C1C=Nc2ccccc21 | . | 69
O=c1c2cccc([N+](=O)[O-])c2[nH]n1-c1ccccc1 | . | .
O=C(CSc1cn(Cc2ccc(F)cc2)c2ccccc12)NCc1ccco1 | . | .
O=C(CN1CCC(c2nc(-c3ccccc3Cl)no2)CC1)Nc1ccccc1Cl | . | .
COCCN=C1Nc2ccccc2NC12CCCN(C(=O)c1ccncc1)C2 (configuration not stated) | . | .
Cn1cc(C(=O)NCCn2nc(-c3ccco3)ccc2=O)nn1 | . | .
CN(C)C(=O)C1CCN(c2nc3ccc(-c4cccs4)nc3s2)CC1 | . | .
COc1cc2c(C)[nH]c(=O)c(CC(=O)Nc3ccccc3)c2cc1OC | . | 65
Cc1cc(C)cc(NC(=O)Cc2nc(-c3ccccn3)n[nH]2)c1 | . | 78
Cc1ccc(O)c(NC(=O)c2nn3c(c2Cl)NC(c2cccs2)CC3C(F)(F)F)c1 (configuration not stated) | . | 55
CCOC(=O)C1CCc2sc(NC(=O)c3n[nH]c4ccccc34)nc21 (configuration not stated) | . | 98
